This is a sample that favours compounds with a hit; in the whole collection about 7.7% have one here.
Hedgehog inh: Sonic Hedgehog pathway inhibition | Shh-LIGHT2 Gli-luciferase reporter, 30 h | inhibition, % (concentration not given with the values) | actives 2.1% (n = 22,000) | AID 2313;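 active means mean inhibition across valid replicates above about 65%, limit read from the data; inconclusive means mean under the limit, yet half or more replicates past it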;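 further: pathway switched on by Shh-conditioned medium diluted 1 in 25 in low serum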
NOMO-1 viab: STK33 inhibitor candidate reducing NOMO-1 cell viability. NOMO-1 AML viability, CellTiter-Glo luminescence, 72 h. inhibition, % (no concentration beside the values). actives 7.5% (n = 37,000); in the data active means inhibition above about 80%; inconclusive means no clear call, values can overlap the other calls
PD-1 reverse act: activators reversing PD-1 mediated T-cell inhibition; primary human CD4 T cells, PD-L1 beads, CellTiter-Glo 96 h; activation, % (test concentration not listed); 29,000 tested, under 10 active; AID 2316; call rule not given here
A number is an active result.

Results for C[C@@H]1O[C@@H](O[C@H]2[C@H](O)[C@@H](O[C@@H]3O[C@H](CO)[C@@H](O)[C@H](O[C@@H]4O[C@H](CO)[C@@H](O)[C@H](O)[C@H]4O)[C@H]3O)[C@H](O[C@H]3CC[C@@]4(C)C(=CC[C@@H]5C4CC[C@@]4(C)C5C[C@@H]5O[C@]6(CC[C@@](C)(CO[C@@H]7O[C@H](CO)[C@@H](O)[C@H](O)[C@H]7O)O6)[C@@H](C)[C@@H]54)C3)O[C@@H]2CO)[C@H](O)[C@H](O)[C@H]1O (some centres not stated) ?
Hedgehog inh: 69.6; NOMO-1 viab: 120.3; PD-1 reverse act: inactive

Results for CCCCc1ccc2nc(NC(=O)OC)[nH]c2c1 ?
Hedgehog inh: inactive; NOMO-1 viab: 119.7

How did FC(F)(F)c1cc(C#CCN2CCCCC2)cc(C(F)(F)F)c1 do in these assays?
Hedgehog inh: inactive; NOMO-1 viab: inactive; PD-1 reverse act: inactive

What do the screens show for `CCOC(=O)C(C#N)C(c1cccnc1)c1[nH]c(C)nc1O` (configuration not stated)?
Hedgehog inh: inactive; NOMO-1 viab: inactive; PD-1 reverse act: inactive

Results for Cn1nc(-c2ccc(OCC(=O)Nc3cccnc3)cc2)c2ccccc2c1=O ?
NOMO-1 viab: inactive; PD-1 reverse act: inactive

How did C=C1C(=O)O[C@@H]2C[C@@]3(C)CC(=O)C=C(C)C3C[C@H]12 (some centres not stated) do in these assays?
Hedgehog inh: inactive; NOMO-1 viab: 120; PD-1 reverse act: inactive

How did Cc1nc(SCC(=O)NCc2ccco2)c2c3c(sc2n1)CCC3 do in these assays?
NOMO-1 viab: inactive; PD-1 reverse act: inactive

Results for COc1ccc2c(c1OC)CN(C)CCc1cc3c(cc1C(=O)C2)OCO3 ?
Hedgehog inh: inactive; NOMO-1 viab: inactive; PD-1 reverse act: inactive

How did O=C(Nc1cccc(-c2nc3ccccc3c(=O)o2)c1)C1CCCCC1 do in these assays?
Hedgehog inh: inactive; NOMO-1 viab: inactive; PD-1 reverse act: inactive

What do the screens show for `CC1(C)C(=O)C=C[C@@]2(C)C1CC(=O)[C@]1(C)C2CC[C@@]2(C)[C@H](c3ccoc3)OC(=O)[C@H]3O[C@]321` (some centres not stated)?
Hedgehog inh: inactive; NOMO-1 viab: 88

How did COc1ccccc1NC(=O)CSc1nc2ccccc2o1 do in these assays?
NOMO-1 viab: inactive; PD-1 reverse act: inactive

How did C[C@H]1CN([C@@H](C)CO)C(=O)c2cc(NC(=O)Nc3cccc4ccccc34)ccc2O[C@@H]1CN(C)Cc1ccc(Oc2ccccc2)cc1 do in these assays?
Hedgehog inh: inactive; NOMO-1 viab: 121; PD-1 reverse act: inactive

What do the screens show for `O=C1/C(=C/c2ccccn2)CC/C1=C\c1ccccn1`?
NOMO-1 viab: 135; PD-1 reverse act: inactive

Results for CCOc1ccc2c(c1)sc(=NC(=O)c1ccc(S(=O)(=O)N3CCCCC3C)cc1)n2CC (configuration not stated) ?
Hedgehog inh: inactive; NOMO-1 viab: inactive; PD-1 reverse act: inactive

How did CCn1c(SCC(=O)Nc2ccccc2F)nnc1-c1ccccc1F do in these assays?
NOMO-1 viab: inactive

Results for COc1ccc(OC)c(C2N=C(Nc3nc4ccccc4s3)NC3=C2C(=O)CC(C)(C)C3)c1 (configuration not stated) ?
NOMO-1 viab: 115.2

How did CC(=O)Nc1ccc(NC(=O)CN(c2cccc(Br)c2)S(C)(=O)=O)cc1 do in these assays?
NOMO-1 viab: inactive; PD-1 reverse act: inactive

How did COc1ccc(NC(=O)Nc2ccc3c(c2)C(=O)N([C@H](C)CO)C[C@H](C)[C@H](CN(C)Cc2ccc(-c4ccccc4)cc2)O3)cc1 do in these assays?
NOMO-1 viab: inactive; PD-1 reverse act: inactive

Results for CN1CCc2c(-c3cccs3)nc(OCc3ccccc3Br)c(C#N)c2C1 ?
Hedgehog inh: 65; NOMO-1 viab: 97; PD-1 reverse act: inactive

Results for c1ccc(CN2CCOCCN(Cc3ccccc3)CCOCC2)cc1 ?
NOMO-1 viab: 87.3; PD-1 reverse act: inactive

Results for C[C@@H]1CN([C@H](C)CO)C(=O)c2cc(NC(=O)Nc3ccc4c(c3)OCO4)ccc2O[C@@H]1CN(C)Cc1ccc(C(=O)Nc2ccccc2N)cc1 ?
NOMO-1 viab: inconclusive; PD-1 reverse act: inactive

How did c1nc(NCC2CCCO2)c2sc3nc(N4CCCCC4)c4c(c3c2n1)CCCC4 (configuration not stated) do in these assays?
NOMO-1 viab: inactive; PD-1 reverse act: inactive

Results for CC(=O)Nc1ccc(Br)c(C(F)(F)F)c1 ?
Hedgehog inh: inactive; NOMO-1 viab: inactive; PD-1 reverse act: inactive

What do the screens show for `COc1ccc(NC(=O)Nc2cccc3c2O[C@@H](CN(C)Cc2ccc4c(c2)OCO4)[C@@H](C)CN([C@H](C)CO)C3=O)cc1`?
Hedgehog inh: inactive; NOMO-1 viab: 89; PD-1 reverse act: inactive

How did C[C@@H]1CN([C@@H](C)CO)C(=O)c2cc(NC(=O)Nc3ccc(F)cc3)ccc2O[C@@H]1CN(C)C(=O)Nc1cccc2ccccc12 do in these assays?
Hedgehog inh: inactive; NOMO-1 viab: inactive

What do the screens show for `COc1ccc(CC(=O)Nc2ccc(NC(=O)c3ccco3)cc2)cc1OC`?
NOMO-1 viab: 113.7; PD-1 reverse act: inactive

How did CCOc1ccc(Nc2nc(CSc3nc4ccccc4c(=O)n3-c3ccccc3)cs2)cc1 do in these assays?
NOMO-1 viab: inactive; PD-1 reverse act: inactive

How did O=C(CC(C(=O)O)N1CCCCC1)Nc1cccc([N+](=O)[O-])c1 (configuration not stated) do in these assays?
NOMO-1 viab: inactive

How did COc1ccc(C2C3=C(CC(C)(C)CC3=O)N(C)C3=C2C(=O)CC(C)(C)C3)cc1 do in these assays?
Hedgehog inh: inactive; NOMO-1 viab: inactive; PD-1 reverse act: inactive

What do the screens show for `CCOc1cccc2c(C)nc(Nc3nc4c(c(=O)[nH]3)CCCC4)nc12`?
NOMO-1 viab: 121

Results for COc1cc(OC)c(NC(=O)CN(C)S(=O)(=O)c2cc(Cl)ccc2Cl)cc1Cl ?
NOMO-1 viab: inactive; PD-1 reverse act: inactive

What do the screens show for `COc1ccc(-c2cc(C(F)F)n3ncc(C(=O)N(C)Cc4cnn(C)c4C)c3n2)cc1`?
NOMO-1 viab: inactive

How did Cc1cc(C)cc(NC(=O)COc2ccc3cc(-c4ccccc4)c(=O)oc3c2)c1 do in these assays?
NOMO-1 viab: inactive; PD-1 reverse act: inactive

How did C[C@@H]1CN([C@H](C)CO)C(=O)Cc2cc(NS(=O)(=O)c3cccs3)ccc2O[C@H]1CN(C)Cc1ccc(Oc2ccccc2)cc1 do in these assays?
Hedgehog inh: inactive; NOMO-1 viab: 89

Results for O=C(CSc1nc2ccccc2[nH]1)Nc1ccc(Cl)c(Br)c1 ?
NOMO-1 viab: inactive; PD-1 reverse act: inactive

How did Cc1nc(CSc2nc3[nH]ncc3c(=O)n2-c2ccccc2)cs1 do in these assays?
NOMO-1 viab: inactive

How did C[C@H](CO)N1C[C@H](C)[C@H](CN(C)Cc2ccc(C(F)(F)F)cc2)Oc2ccc(NS(=O)(=O)c3ccc(F)cc3)cc2CC1=O do in these assays?
NOMO-1 viab: 103

How did C[C@@H]1CN([C@@H](C)CO)C(=O)c2cc(NC(=O)Cc3cn(C)c4ccccc34)ccc2O[C@H]1CN(C)Cc1ccc(Oc2ccccc2)cc1 do in these assays?
Hedgehog inh: inactive; NOMO-1 viab: inactive

What do the screens show for `O=C1CC(c2ccccc2)Oc2ccccc21` (configuration not stated)?
Hedgehog inh: inactive; NOMO-1 viab: inactive

Results for Cc1cccc(Cn2nc(C(C)(C)C)cc2C(=O)Nc2cccnc2)c1 ?
Hedgehog inh: inactive; NOMO-1 viab: inconclusive; PD-1 reverse act: inactive
